From PubChem BioAssay
LDHA block: blocks human lactate dehydrogenase A | P00338 | 480,000 tested, 0.15% active | purified LDHA, NADH/diaphorase-resazurin fluorescence; active compounds read low | activity change, % (values are at about 110 or 230 µM); in the data active = activity change below about -30%; inconclusive = mostly about -25% to -30%;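 also: plate controls were DMSO wells for no effect and wells without enzyme for full effect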
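Human LDH5 (2 nM) was incubated with 0.06 mM NADH and 0.2 mM pyruvate for 5 min at room temperature in Tris pH 7.4. Remaining NADH was coupled through diaphorase/resazurin, and resorufin fluorescence was read at 0 and 20 min.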
PKM2 activator: increases activity of human pyruvate kinase M2; P14618; purified PKM2, Kinase-Glo ATP luminescence, activation; response scale: 0% is enzyme alone, no compound; Potency, µM (top dose mostly 57.5 µM), for inactives: at the top dose activation, hits mostly activators; 260,000 tested, 0.34% active; AID 1631; also: potency is read from the fitted curve at half-maximal effect; nearly all actives have a fitted effect of over 55% in size
Target sequence (P14618 whole entry, looked up): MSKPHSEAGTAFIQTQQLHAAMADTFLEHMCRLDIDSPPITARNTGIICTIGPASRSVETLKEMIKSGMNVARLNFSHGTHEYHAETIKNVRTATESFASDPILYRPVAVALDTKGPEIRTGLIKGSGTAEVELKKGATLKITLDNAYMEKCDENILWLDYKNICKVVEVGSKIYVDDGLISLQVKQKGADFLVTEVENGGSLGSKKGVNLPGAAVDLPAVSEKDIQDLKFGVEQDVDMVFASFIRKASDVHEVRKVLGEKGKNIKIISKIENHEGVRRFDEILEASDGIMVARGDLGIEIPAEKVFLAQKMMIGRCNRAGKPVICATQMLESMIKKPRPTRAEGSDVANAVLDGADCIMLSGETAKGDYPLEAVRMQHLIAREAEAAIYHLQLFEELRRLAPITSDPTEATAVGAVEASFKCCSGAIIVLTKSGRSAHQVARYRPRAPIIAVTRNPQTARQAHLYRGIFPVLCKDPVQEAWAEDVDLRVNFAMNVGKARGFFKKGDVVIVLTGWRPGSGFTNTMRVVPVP
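Kinase-Glo luminescence reports ATP generated from ADP (0.1 mM) and PEP (0.5 mM) by purified hPK-M2 after 1 h at room temperature, pH 7.2 imidazole buffer; intermediate enzyme activity allows detecting inhibitors and activators.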
mIDH1 inhibitor: human IDH1 R132H inhibition; O75874; IDH1-R132H enzyme, NADPH consumption, diaphorase/resazurin fluorescence; Potency, µM (series often up to 76.6 µM), without a hit: at the highest dose activity change, negative = inhibition, most hits filed as inhibitors; 390,000 tested, 0.093% active; also: potency is read from the fitted curve at half-maximal effect; nearly all actives have a fitted effect of over 65% in size
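IDH1-R132H (0.5 ug/mL dispensed) in pH 7.5 Tris buffer was preincubated 30 min with compound, then given a substrate mix of 0.016 mM NADPH and 2 mM alpha-KG for 80 min at room temperature; remaining NADPH was read by diaphorase/resazurin fluorescence.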
TrxR1 inh: blocks rat thioredoxin reductase 1. O89049. recombinant rTrxR1, NADPH fluorescence consumption, selenite substrate. Potency, µM (top dose mostly 114 µM), for the others: at the top dose activity change, negative = inhibition, actives largely listed as inhibitors. 390,000 tested, 1% active. AID 588453; also: potency is read from the fitted curve at half-maximal effect; nearly all actives have a fitted effect of over 65% in size
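Rat TrxR1 (90 nM in the dispensed reagent) was pre-reduced with 400 uM NADPH for 5 min at room temperature, then incubated with compound for 15 min. After 400 uM selenite was added, NADPH fluorescence (Ex 340/Em 450 nm) was followed for 8 min.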
GLS inh: inhibitors of human glutaminase (GLS). O94925. Potency, µM (doses to about 45.5 µM), for inactives: at the top dose activity change, negative = inhibition, actives largely listed as inhibitors. GLS enzymatic activity, qHTS titration. 410,000 tested, 0.21% active. AID 624170; also: potency is read from the fitted curve at half-maximal effect
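Assay buffer: 45 mM KH2PO4 pH 8.2, 0.02% Tween-20. hKGA acts on L-glutamine (1 mM solution added); product glutamate is reported by an oxidase/peroxidase Amplex Red coupling, with fluorescence taken at baseline and 30 min.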
TrxR1 substrate: is turned over as a substrate by rat TrxR1; O89049; purified TrxR1 substrate turnover, NADPH consumption readout; Potency, µM (doses to about 114 µM), for inactives: top-dose activity change, negative = substrate turnover; 390,000 tested, 0.01% active; also: potency is read from the fitted curve at half-maximal effect; nearly all actives have a fitted effect of over 50% in size
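Rat TrxR1, dispensed at 90 nM, was prereduced with 400 uM NADPH (final) for 5 min at ~22 deg C, then incubated with compound 15 min before 400 uM selenite. A first-read NADPH fluorescence drop versus no-compound background flagged substrates.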
* hit, by the source's call; ? = inconclusive; . = no result shown; ! = not active in a repeat; [ ] = remark or other dose. Sampled rows, rich in hits. Any-hit rate of the full collection: about 1.4%. Unless noted, calls follow the shape of the dose curve; as a rule, active = well fitted curve in the direction sought with a large enough effect; inconclusive = small, poorly fitted or top-dose-only effect, or another doubt; inactive = no such curve, though single readings can be large; an effect the other way counts as inactive or inconclusive. Unless noted, % is scaled to controls: 0 for no effect and ±100 for the full control effect.

SMILES	LDHA block	PKM2 activator	mIDH1 inhibitor	TrxR1 inh	GLS inh	TrxR1 substrate
COC(=O)c1ccc(C(=O)N2CCN(C(c3ccc(F)cc3)c3ccc(F)cc3)CC2)s1	-1	.	.	.	.	.
CCCCn1cnc2c(Sc3c([N+](=O)[O-])ncn3C)nc(N)nc21	-4	.	2%	2.8µM*	-4%	-6%
CC(C)N1CCc2c(sc(N)c2C#N)C1	0	-5%	3%	-26%	14µM*	39%
Oc1ccc(Nc2nc(-c3ccc(Cl)cc3)nc3ccccc23)cc1	8	.	.	14%	17%	8%
COc1ccccc1N1CCN(C2CCN(C(=O)c3cccc(F)c3)CC2)CC1	-32*	0%	14%	-5%	20%	-3%
Cc1ccsc1CN(C)C(=O)Cn1c(=O)c2c(ncn2C2CCCC2)n(Cc2ccccc2)c1=O	-12	.	.	.	.	.
N#C/C(=C/c1cc2ccccc2o1)c1nc2ccccc2[nH]1	9	.	.	.	.	.
CC1(C)CC(=O)C2=C(C1)OC1=C(C(=O)CC(C)(C)C1)C2c1ccc(C(=O)O)cc1	3	.	.	.	.	.
COC(=O)c1ccc2ccccc2c1OS(=O)(=O)c1ccc(S(C)(=O)=O)cc1	-1	.	.	.	.	.
O=C(c1ccc(=O)oc1)N1CCCc2ccccc21	11	11%	-1%	-20%[57.1 µM]	16µM*	8%[57.1 µM]
O=C(Oc1oc(-c2ccco2)nc1C=Nc1ccccc1)c1ccco1	-1	0%	2%	2.2µM*	-9%	21%[57.1 µM]
O=C(/C=C/Sc1ccc(C(F)(F)F)cn1)c1ccccc1	-6	5%	-2%	1.3µM*	-4%	0%
COc1cc(-c2ccc(C)cc2)nc2ccc(C(=O)N3CCCC3)cc12	-1	.	.	.	.	.
COc1ccc(Nc2nc(Nc3ccc(C)c(C)c3)nc3nccnc23)cc1	6	.	.	.	.	.
CC(C)(C)c1ccc(O)c(NC(=O)CC(C(=O)O)c2ccc(F)cc2)c1 (stereo not given)	-4	.	.	.	.	.
Cc1n[nH]c(=S)n(/N=C/c2cccs2)c1=O	-31*	3%	11%	14%[57.1 µM]	0%	7%[57.1 µM]
COc1cc(C(=O)Nc2oc3ccccc3c(=O)c2-c2ccc3c(c2)OCO3)cc(OC)c1OC	3	.	.	.	.	.
Cn1c(=O)n(C)c2cc(NC(=O)CCl)ccc21	6	-7%	0%	50µM*	3%	1%
O=C(OCc1ccco1)c1ccc(S(=O)(=O)N2CCCCC2)cc1	-6	27%	1%	18µM*	3%	2%[57.1 µM]
CC(OC(=O)C1=CN2CCS(=O)(=O)N=C2C=C1)C(=O)Nc1ccccc1 (stereo not given)	-3	.	.	.	.	.
COc1cccc(NC(=O)CSc2ccc3nnc(-c4ccccn4)n3n2)c1	-2	23%	-12%	-6%	-9%	0%
CCC(C)OC(=O)COc1ccc2c(=O)c(-c3ccccc3Cl)coc2c1 (stereo not given)	-7	.	.	.	.	.
COc1ccc(N(C(C)=O)C2SC(=O)N(c3ccccc3)C2=O)cc1 (stereo not given)	7	.	.	9%	.	6%
Cc1ccc(-c2cc(-c3ccc(C)o3)nc(N)c2C#N)cc1	4	?	-5%	50µM*	21%	78%
CCCCS(=O)(=O)/C=C\C=C/S(=O)(=O)CCCC	-6	15%	-1%	3.5µM*	0%	9%[57.1 µM]
Cc1ccc2nc(/C(C#N)=C\c3ccc([N+](=O)[O-])o3)[nH]c2c1	16	-5%	8%	?	-1%	5%[57.1 µM]
Cn1cnc([N+](=O)[O-])c1Oc1cccc(O)c1	-3	-6%	-3%	25µM*	-1%	-11%
CCCN1C(=O)/C(=C/c2ccc(C)o2)SC1=Nc1ccc(OCC)cc1	-2	13µM*	4%	?	-7%	-6%
